Compound activity from PubChem.
TDP1 inh: blocks human tyrosyl-DNA phosphodiesterase 1. Q9NUW8. recombinant TDP1, AlphaScreen DNA substrate cleavage. Potency, µM (series often up to 130 µM), inactives show at the highest dose activity change, negative = inhibition, usual class: inhibitors. 350,000 tested, 0.28% active. AID 485290; also: nearly all actives have a fitted effect of over 40% in size
Target sequence (Q9NUW8 whole entry, looked up): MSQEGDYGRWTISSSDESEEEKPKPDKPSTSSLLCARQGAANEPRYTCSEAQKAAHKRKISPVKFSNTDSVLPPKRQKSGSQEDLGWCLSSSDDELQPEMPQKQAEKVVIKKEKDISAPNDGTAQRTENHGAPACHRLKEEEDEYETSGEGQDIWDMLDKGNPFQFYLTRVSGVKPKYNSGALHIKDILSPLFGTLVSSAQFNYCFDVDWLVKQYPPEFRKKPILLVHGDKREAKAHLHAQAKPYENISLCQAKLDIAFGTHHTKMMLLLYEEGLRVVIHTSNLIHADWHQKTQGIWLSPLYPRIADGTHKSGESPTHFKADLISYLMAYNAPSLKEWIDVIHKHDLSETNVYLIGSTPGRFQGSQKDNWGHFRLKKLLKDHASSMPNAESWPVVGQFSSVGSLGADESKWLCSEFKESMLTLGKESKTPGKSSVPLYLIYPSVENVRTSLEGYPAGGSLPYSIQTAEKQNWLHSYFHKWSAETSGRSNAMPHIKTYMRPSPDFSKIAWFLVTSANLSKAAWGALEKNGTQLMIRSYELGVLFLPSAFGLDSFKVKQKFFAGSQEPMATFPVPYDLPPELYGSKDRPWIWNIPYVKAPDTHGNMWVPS
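Compounds were preincubated with Tdp1 (1 nM final) for 15 min at room temperature before substrate (15 nM final) started a 5 min reaction; beads (10 ug/ml final) were then added for 10 min before AlphaScreen detection.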
PLK1 PBD block: blocks phosphopeptide binding to human PLK1 polo-box domain; Plk1 PBD binding of FITC phosphopeptide, fluorescence polarization; Potency, µM, without a hit: max response, negative = inhibition, usual class: inhibitors; 360,000 tested, 2.8% active; P53350; also: series mostly up to about 57 µM; nearly all actives have a fitted effect of over 65% in size
TDP1 cell CPT: DT40-hTDP1 cell growth loss with CPT | Potency, µM (top dose mostly 46.2 µM), for inactives: at the top dose activity change, negative = growth inhibition, usual class: inhibitors | 420,000 tested, 12% active | chicken DT40 Tdp1-/-;hTDP1 cells + 20 nM CPT, ATP luminescence, 48 h | AID 686979; also: nearly all actives have a fitted effect of over 55% in size
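Chicken DT40 Tdp1-/- cells stably complemented with human TDP1 were seeded at 400 cells/well in medium containing 20 nM camptothecin, exposed to pin-transferred compounds, and grown at 37 °C for at least 48 hr. Viability was read as ATP luminescence.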
KAT2A inh: GCN5L2 (KAT2A) acetyltransferase inhibition; Q92830; GCN5L2 HAT assay, ThioGlo1 CoA-SH fluorescence; Potency, µM (series often up to 58.9 µM), without a hit: at the top dose activity change, negative = inhibition, most hits filed as inhibitors; 390,000 tested, 0.21% active; AID 504327
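Compounds, pin-transferred from DMSO stocks, meet 20nM GCN5L2 for 15 min before the reaction begins with H3(1-25) peptide (75uM) and acetyl-CoA (70uM). Thiol-reactive ThioGlo1 reports CoA release over 20 min at room temperature.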
TDP1 cell noCPT: qHTS for Inhibitors of human tyrosyl-DNA phosphodiesterase 1 (TDP1): qHTS in cells in absence of CPT. DT40 Tdp1-/- hTDP1 cells, no CPT, ATP luminescence, 48 h. Potency, µM (titrated, usually from 46.2 µM), without a hit: at the top dose activity change, negative = growth inhibition, usual class: inhibitors. 420,000 tested, 15% active. AID 686978, 2013; also: nearly all actives have a fitted effect of over 55% in size
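A cellular qHTS used chicken DT40 cells lacking endogenous Tdp1 but carrying stably transfected human TDP1. Compounds were applied without camptothecin, and cell growth kinetics were judged by ATP-dependent luminescence after ≥48 hr.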
VDR inhibitor: blocks the human vitamin D receptor. P11473. Potency, µM, for inactives: max response, negative = inhibition, usual class: inhibitors. 400,000 tested, 0.93% active. VDR-SRC2-3 peptide fluorescence polarization, 2 h
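Two reagent solutions held at 4 deg C in the dark were dispensed, compounds pinned at 23 nl, and the mixture incubated 2 h at room temperature. Read-out: fluorescence polarization of VDR–SRC2-3 peptide binding.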
* = called active by the depositor; u = inconclusive; x = not tested or not shown; [ ] = dose if it differs, or a comment. Compounds with a hit are over-represented: about 18% of the library has one in this group of screens. Calls follow the shape of the dose curve; as a rule, active = well fitted curve in the direction sought with a large enough effect; inconclusive = small, poorly fitted or top-dose-only effect, or another doubt; inactive = no such curve, though single readings can be large; an effect the other way counts as inactive or inconclusive. % is scaled to controls: 0 for no effect and ±100 for the full control effect; potency is read from the fitted curve at half-maximal effect.

SMILES	TDP1 inh	PLK1 PBD block	TDP1 cell CPT	KAT2A inh	TDP1 cell noCPT	VDR inhibitor
COc1ccc(Cn2nnc3c(=O)[nH]c(C4CCCN(C(=O)c5ccccc5)C4)nc32)cc1 (stereo unspecified)	0%	-9%	-29%	0%	-23%	-14%
O=C(Cn1c(=O)oc2ccccc21)Nc1n[nH]c(=S)s1	-4%	u	7%	u	-4%	u
O=C(/C=C/c1ccco1)NC(=S)Nc1ccc(N2CCOCC2)c(Cl)c1	3%	-12%	5.2µM*	-4%	4.6µM*	-9%
O=C(c1cc(-c2ccncc2)nc2ccc(Br)cc12)N1CCN(Cc2ccc3c(c2)OCO3)CC1	5%	-3%	u	-17%	23µM*	-7%
O=C1N[C@@H](Cc2ccccc2)C(=O)N2[C@@H]3N(S(=O)(=O)c4ccccc4)c4ccccc4[C@]3(Br)C[C@@H]12	x	-10%	u	x	u	-14%
Cc1c(C(=O)N2CCC(C(=O)Nc3ccc(F)cc3)CC2)sc2nc[nH]c(=O)c12	8%	x	-1%	15%	-9%	1%
Cc1ccc(-c2nn3c(C)nnc3s2)cc1NC(=O)c1ccc(OC(C)C)cc1	5%	-10%	13µM*	-9%	u	-25%
COC(=O)c1cc(S(=O)(=O)N2CCN(c3cccc(Cl)c3)CC2)c[nH]1	x	-3%	-26%	-4%	-29%	-19%
CCc1ccc2oc(-c3cccc(NC(=O)c4ccc(N5CCC(C)CC5)c([N+](=O)[O-])c4)c3)nc2c1	5%	x	u	-10%	u	-21%
Cc1cc(NC(=O)CS(=O)c2cn(Cc3cccc(Cl)c3)c3ccccc23)no1 (stereo unspecified)	x	-4%	21µM*	x	16µM*	x
C(=C1C=c2ccccc2=C1)c1ccc(N=Nc2ccc(C=C3C=c4ccccc4=C3)cc2)cc1	x	x	-8%	x	-11%	x
COc1ccc(-c2nnc(SCC(=O)c3ccc([N+](=O)[O-])cc3)o2)cc1OC	0%	x	x	-5%	x	-7%
Cc1ccc(C(=O)c2coc3ccc(O)c(CN4CCN(C)CC4)c23)cc1	8%	-4%	13µM*	-2%	18µM*	14%
COc1ccc(-c2ccc(C(=O)Nc3ccc(C(C)C)cc3)c3occc23)c(C)c1	x	-8%	u	x	16µM*	x
Cc1ccc2c(c1)-c1c(cnn1CC(=O)O)CO2	-4%	0%	-7%	26%	u	2%
Cc1ccc(NC(=S)Nn2cnnc2)c(C)c1	5%[56.1 µM]	x	x	-4%	x	x
Cc1ccc(F)c(NC(=O)Nc2ccc3snnc3c2)c1	3%	x	21µM*	-4%	21µM*	5%
CCN(CC(=O)NC1CCS(=O)(=O)C1)S(=O)(=O)c1ccccc1Cl (stereo unspecified)	1%	u	4%	-20%	-2%	4%
CCCCCCC[C@@H](C/C=C/CCC(=O)N(C)C/C(=C/Cl)C/C(=C\C(=O)N1CC(OC)=CC1=O)OC)OC	-13%	-4%	2.3µM*	-9%	1.8µM*	-14%
Cc1ccc(NC(=O)NCCOCCn2c(=O)oc3ccccc32)cc1C	0%	x	5.8µM*	1%	4.1µM*	6%
CCc1cccc(C)c1NC(=O)NC1COc2ccccc2C1 (stereo unspecified)	-3%	x	-25%	-1%	-25%	14%
COC(=O)C(C#N)c1nc2ccccc2nc1N1CCN(Cc2ccc3c(c2)OCO3)CC1 (stereo unspecified)	5%	x	x	-9%	x	x
O=C(N/N=C/c1cc(Br)ccc1O)C(=O)Nc1ccccc1OC(F)(F)C(F)F	3%	4%	5µM*	u	2.8µM*	15%
COCC(=O)O[C@]1(CCN(C)CCCc2nc3ccccc3[nH]2)CCc2cc(F)ccc2[C@@H]1C(C)C	9%[56.1 µM]	-5%	21µM*	-2%	16µM*	0%
CCN(C(=O)CSc1nc2cc(S(=O)(=O)N(CC)CC)ccc2n1CC)C1CCS(=O)(=O)C1 (stereo unspecified)	-6%[0.505 µM]	-6%	-2%	3%	-7%	7%
O=C(O)Cc1ccc(N2N=C(c3ccccc3)CC2=O)cc1	x	-15%	-9%	x	-4%	x
